These results are taken from PubChem BioAssay AID2289 (National Center for Advancing Translational Sciences (NCATS), 2010).

Out of some 340,000 compounds screened, about 3,300 (0.97%) were called active. Not shown: some 9% with an inconclusive outcome. Calls come from the whole dose curve; as a rule, active = well fitted inhibition curve with a large enough effect; inconclusive = small, poorly fitted or top-dose-only effect, or effect the other way; inactive = flat fitted curve, though single readings scatter. This is one part of the list.
Potency is the fitted concentration of half-maximal effect.

This experiment is described as follows: qHTS Assay for Modulators of miRNAs and/or Inhibitors of miR-21. Note: nearly all actives have a fitted effect of over 55% in size. The conditions noted are these: HeLa miR-21-FLuc reporter, luciferase luminescence, 48 h; actives lower the signal. The gist of the method: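 HeLa miR-21-FLuc reporter line, endogenous miR-21; 2000 cells/well in DMEM/10% FBS; compound titration up to ~40uM final, 48 h, 37 degree Celsius; luciferase detection reagent, 15 min lysis, CCD luminescence.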
Background: Quantitative high-throughput screening tests each substance at several concentrations.
In the case of `COc1ccc(Br)c(-c2nnc(CS(=O)(=O)c3ccccc3)o2)c1`, the Potency was 14.7 µM (active).
As to `O=C(CCc1ccccc1)Nc1cc2c(cc1Cl)OCCO2`, the Potency was 2.61 µM (active).
Regarding `CCCCc1ccc(NC(=O)C2CCCO2)cc1` (stereo not given), the Potency is 1.85 µM (active).
With `Cc1ccccc1-c1nc(Cc2ccccc2)no1`, the Potency was 14.7 µM (active).
On to `COc1cc(O)sc1C=Nc1ccc(Cl)cc1`, for which the Potency is 7.36 µM (active).
As for `C=CCn1c(C)nc2c(sc3nc4c(cc32)COC(C)(C)C4)c1=O`, the figure is 0.656 µM (active); as for `COc1ccc(CNc2nc3nc(C)c(Cl)c(C)n3n2)cc1`, 16.5 µM (active); as for `COc1ccc(OC)c(/C=N/N(C)c2ccccc2)c1`, 6.56 µM (active).
In the case of `FC(F)(F)c1cc(Cl)c2nc(-c3ccccc3)cn2c1`, the Potency was 0.369 µM (active).
On to `CN(C)c1ccc(-n2cccc2/C=N/n2cnnc2)cc1`, for which the Potency was 8.26 µM (active).
As for `Brc1ccc2oc3c(N4CCOCC4)ncnc3c2c1`, the Potency was 4.65 µM (active).
On to `N/C(=N\OC(=O)c1ccco1)c1ccccc1`, for which the Potency was 5.21 µM (active).
In the case of `CC/C(=N\NC(=O)c1c[nH]c2ccccc12)c1cccs1`, the Potency was 2.93 µM (active).
As for `C=CCNC(=S)NNC(=O)COc1ccc2cc(Br)ccc2c1`, the figure is 7.36 µM (active).
For the molecule `CN(C)c1ccc(/C=C2\CCCCC2=O)cc1`, the Potency was 2.07 µM (active).
On to `O=c1oc2ccccc2cc1-c1ccccc1`, for which the Potency was 16.5 µM (active).
As to `CC(=O)Nc1ccc(N=Nc2ccccc2)cc1`, the Potency was 1.65 µM (active).
For the molecule `Cc1ccc2nc(NC(=S)NC(=O)c3ccco3)sc2c1`, the Potency is 0.736 µM (active).
As for `CSc1ccccc1OCc1cc(C(=O)N(C)Cc2nonc2C)no1`, the figure is 8.26 µM (active); as for `COc1ccc(NC(=O)n2ncc3c(C)cccc32)cc1OC`, 7.36 µM (active).
On to `CC1CCN(C(=S)NCCc2ccccc2)CC1`, for which the Potency was 2.93 µM (active).
Then `O=C(NC1CCCCC1)c1cc(-c2ccccc2O)on1`, with 7.36 µM (active); and `COc1cc(/C=N/O)ccc1OCc1ccc([N+](=O)[O-])cc1`, with 3.29 µM (active); and `Cc1ccc(CSc2ccc(-c3ccco3)nn2)cc1`, with 6.56 µM (active).
For `CN(C)/C=C(/C(=O)c1ccc(Cl)cc1)S(=O)(=O)c1ccccc1`, the Potency is 18.5 µM (active).
Regarding `COc1cc(/C(C)=N/NC(=O)CSc2nncn2C)ccc1OCc1ccccc1Cl`, the Potency was 10.4 µM (active).
Regarding `O=c1c2cc(-c3ccccc3)sc2nc2n1N=C(c1cccs1)CS2`, the Potency was 0.414 µM (active).
As for `O=C1NC(c2ccc(Br)cc2)=N/C1=C/c1ccco1`, the Potency is 0.927 µM (active).
Then `Cc1nc2cc(NC(=O)C3COc4ccccc4O3)ccc2s1` (stereo not given), with 4.14 µM (active).
`COc1cc(SC)ccc1C(=O)Nc1ncc(Cl)cc1Cl`: the Potency is 1.85 µM (active).
As for `Cc1nc2c(-c3ccccc3)c(C)nn2c(N)c1-c1ccccc1`, the figure is 1.85 µM (active).
As for `C/C(=N/NC(=O)c1cccs1)c1ccc(N2CCOCC2)cc1`, the Potency is 11.7 µM (active).
Then `CCC(CC)c1nnc(NC(=O)c2ccc3c(c2)OCO3)s1`, with 7.36 µM (active).
As for `N/C(=N\OC(=O)c1ccc2ccccc2c1)c1ccncc1`, the figure is 0.585 µM (active); as for `COC(=O)c1sc(-c2ccc(Cl)cc2)cc1N`, 4.14 µM (active); as for `Cc1ccc2nc(-c3ccc(NC(=O)CN(C)S(=O)(=O)c4ccccc4)cc3)sc2c1`, 0.369 µM (active).
In the case of `COc1ccc(-n2cc(CN(C)CCO)c(-c3cccc(F)c3)n2)cc1`, the Potency is 0.414 µM (active).
Regarding `Cn1ccc(NC(=O)Nc2ccc(Cl)cc2Cl)n1`, the Potency was 3.69 µM (active).
Take `O=C(CC1CCCCC1)Nc1nc2ccccc2s1`: the Potency is 1.85 µM (active).
As for `Cn1cc([N+](=O)[O-])c(C(=O)Nc2ccc3nc(-c4ccccc4)[nH]c3c2)n1`, the figure is 14.7 µM (active).
As for `COc1cc(CCC(C)=O)ccc1OC(=O)c1c(F)cccc1Cl`, the Potency was 2.93 µM (active).
As to `CCc1ccc(O)c(-c2cc(C(=O)Nc3cccnc3)[nH]n2)c1`, the Potency is 2.33 µM (active).
`CNc1ccccc1C(=O)OCC(=O)c1ccccc1`: the Potency is 16.5 µM (active).
As for `COc1ccc(/C(N)=N/OC(=O)Cc2cccs2)cc1`, the figure is 6.56 µM (active); as for `O=C(NC1CC(=O)c2sccc21)c1ccc(Cl)cc1Cl` (stereo not given), 13.1 µM (active); as for `Brc1ccc(-c2nnc(Cc3ccccc3)o2)cc1`, 13.1 µM (active).
Then `Cc1c(/C(O)=C2/C(=O)C(=O)N(Cc3cccnc3)C2c2cccs2)cnn1-c1ccccc1` (stereo not given), with 5.21 µM (active); and `O=C(/C=C/Nc1ccccc1F)c1ccc(Br)cc1`, with 0.293 µM (active); and `c1ccc(CSc2nnc3ccc(-c4cccs4)nn23)nc1`, with 7.36 µM (active).
Take `O=[N+]([O-])c1cccc2ccc(/C=C/c3ccc(F)cc3)nc12`: the Potency was 7.36 µM (active).
As for `O=C(Nc1cccc(F)c1)c1ccc(-c2ccccc2Cl)o1`, the Potency is 2.93 µM (active).
With `COC(=O)c1sc(-c2cccs2)cc1N`, the Potency was 8.26 µM (active).
As for `Cc1ccc(NC(=O)CC(=O)c2ccccc2)cc1C`, the figure is 11.7 µM (active); as for `Cc1cccc(NC(=O)c2cc(-c3cc(C)c(C)cc3O)n[nH]2)c1`, 0.736 µM (active); as for `CN(C(=O)c1ccco1)c1nc(-c2ccccc2)cs1`, 1.85 µM (active).
For the molecule `Cc1ccc2cc(CCNC(=O)c3cccs3)c(=O)[nH]c2c1C`, the Potency was 2.93 µM (active).
For the molecule `CSc1ccc(/C=N/Nc2cccc(C(=O)O)c2)cc1`, the Potency is 0.147 µM (active).
`COc1cc(C)ccc1OCCCOc1ccccc1Cl`: the Potency was 6.56 µM (active).
For the molecule `NC(=O)c1ccccc1NC(=O)c1ccc(-c2ccc(Br)cc2)o1`, the Potency was 1.17 µM (active).
`Cc1ccc2oc(-c3cccc(NC(=O)Cn4cnc5c(=O)n(C)c(=O)n(C)c54)c3)nc2c1`: the Potency is 6.56 µM (active).
As to `CN(c1ccccc1)S(=O)(=O)c1nnc(NC(=O)c2cccs2)s1`, the Potency was 0.117 µM (active).
As for `O=C(COc1ccccc1F)Nc1ccc(-c2nc3ccccc3s2)cc1`, the Potency is 1.47 µM (active).
As for `Clc1ccc(-n2ncc3c(NCc4ccccn4)ncnc32)cc1`, the figure is 5.85 µM (active); as for `CCc1ccc(C2=NN(C(C)=O)C(c3ccco3)C2)cc1` (stereo not given), 2.33 µM (active).
Turning to `O=C(c1ccc(COCC(F)(F)F)cc1)N1CCN(c2ccccn2)CC1`, the Potency is 14.7 µM (active).
For the molecule `O=c1cc(-c2ccccc2)oc2ccc(O)cc12`, the Potency is 3.29 µM (active).
In the case of `CCOc1ccc(-c2cc(NC(=O)Nc3ccccc3Cl)c(C(=O)OC)s2)cc1`, the Potency was 5.85 µM (active).
As for `O=c1c2c3c(sc2nc(NCCO)n1Cc1ccco1)CCCCC3`, the figure is 16.5 µM (active); as for `O=C(Nc1ccccc1)c1ccc(-c2ccccc2C(F)(F)F)o1`, 13.1 µM (active).
Then `COc1cccc([C@@H]2Oc3ccc(OC)cc3C(=O)[C@H]2OC(=O)NCc2ccc3c(c2)OCO3)c1`, with 5.85 µM (active); and `O=C(c1cc(COc2ccc(F)cc2F)on1)N1C[C@H]2CC[C@H]1C2`, with 13.1 µM (active).
Regarding `Cn1c(C(=O)NC2CCCCC2)cc2sccc21`, the Potency is 6.56 µM (active).
Then `COc1ccc(N=c2sc3ccccc3n2C)cc1`, with 3.29 µM (active); and `Fc1ccc(CSc2ccc(-c3ccco3)nn2)cc1`, with 8.26 µM (active).
`Oc1cccc(Nc2nc(O)c(/C=C3\C=Nc4ccccc43)s2)c1`: the Potency is 8.26 µM (active).
`O=c1sc2ccccc2n1CCCOc1ccccc1`: the Potency is 4.14 µM (active).
Consider `O=C(O)c1ccc(N/N=C/c2cc3ccccc3nc2Cl)cc1`, for which the Potency was 3.29 µM (active).
Regarding `O=C(Nc1nnc(-c2ccccc2F)s1)C1CCCO1` (stereo not given), the Potency was 1.85 µM (active).
On to `CCC(=O)Nc1ccc2oc(-c3cccnc3)nc2c1`, for which the Potency was 8.26 µM (active).
`Cc1ccccc1-c1nnc(Cc2ccccc2)o1`: the Potency was 4.14 µM (active).
Then `Clc1ccccc1SCc1nc2ccccc2[nH]1`, with 7.36 µM (active); and `CSc1ccccc1NC(=O)c1cccc(S(=O)(=O)N2CCN(C)CC2)c1`, with 14.7 µM (active).
For `CC(C)(C)CC(=O)Nc1nnc(-c2cccs2)s1`, the Potency is 1.31 µM (active).
`COc1ccc2c(c1)CC/C(=C\c1ccc(C)o1)C2=O`: the Potency is 2.93 µM (active).
Turning to `O=C(Nc1ccccc1F)N1CCc2ccccc2C1`, the Potency was 4.65 µM (active).
As for `Cc1ccc(O)c(-n2nc3ccccc3n2)c1`, the figure is 11.7 µM (active); as for `c1ccc2c(c1)CCN(C1=Nc3cccc4cccc1c34)C2`, 18.5 µM (active); as for `Brc1ccc(/C=N/Nc2ccc3ccccc3n2)cc1`, 2.61 µM (active).
Turning to `O=C(N/N=C/C=C/c1ccccc1)c1ccccn1`, the Potency is 5.85 µM (active).
For `Cc1ccc(Nc2nc(N)nc(CSc3nnc(C)s3)n2)cc1`, the Potency is 7.36 µM (active).
On to `COC(=O)c1c(C)[nH]c(C(=O)OCc2ccc(F)cc2)c1C`, for which the Potency is 2.07 µM (active).
`Cc1ncc(CO)c(/C=N/N=C/c2ccccc2O)c1O`: the Potency was 13.1 µM (active).
On to `CN(C)/N=C/c1ccc(OS(=O)(=O)c2ccccc2)cc1`, for which the Potency is 3.29 µM (active).
For `CCCCC(=O)Nc1sc2c(c1C(N)=O)CCC2`, the Potency is 11.7 µM (active).
On to `COc1ccccc1Nc1nc(N)nc(CSC(=S)N2CCCCC2)n1`, for which the Potency is 14.7 µM (active).
Then `O=C(COc1ccccc1Cl)NC(=O)NC1CCCC1`, with 8.26 µM (active); and `CNc1nc(Nc2ccc(C)c(Cl)c2)nc(N)c1[N+](=O)[O-]`, with 3.29 µM (active).
Consider `O=C(Nc1ccccc1F)c1ccc2ncsc2c1`, for which the Potency is 9.27 µM (active).
Take `CC(=O)C(C)Oc1ccc2c3c(c(=O)oc2c1)CCCCC3` (stereo not given): the Potency was 2.93 µM (active).
As for `CCOC(=O)c1cn[nH]c1NC(=S)Nc1ccc(Cl)cc1`, the figure is 0.656 µM (active).
